In ChEMBL document CHEMBL1157539, “Thousands of chemical starting points for antimalarial lead identification” (Nature, 2010) one finds Inhibition data, which are given here for 40 molecules.

This assay has as its system Plasmodium falciparum. The experiment in a line: GSK_TCMDC: Inhibition of Plasmodium falciparum 3D7 in whole red blood cells, using parasite LDH activity as an index of growth. Test compounds present at 2uM. It counts as functional.
As a reminder, the Inhibition is the percentage by which the read-out fell short of the control. Turning to `CN1CCC(NCc2cccc(-c3ccc(S(=O)(=O)NCCN4CCCC4)c(F)c3)c2)CC1.O=C(O)C(F)(F)F`, the Inhibition turned out to be 91%.
Molecule `O=C(Nc1cccc(CN2CCCN(Cc3ccsc3)CC2)c1)c1ccc(-c2ccccc2)cc1.O=C(O)C(F)(F)F` displayed an Inhibition of 90%.
Regarding `Cc1cccc2nc(C3CCN(CC4CCN(C(=O)/C=C/c5ccc(Cl)c(Cl)c5)CC4)CC3)[nH]c12`, the Inhibition turned out to be 100%.
Under `COc1ccc(/C=C/C(=O)N2CCc3cc4nccc(N5CCN6CCC[C@H]6C5)c4cc32)cc1` stands 100%; under `CN(C)CCNCc1ccc(-c2ccc3c(Nc4ccc(Cl)cc4F)ccnc3c2)o1`, 99%.
In turn, `Cc1nc(C)c(C2CCC(c3ccc(Cl)cc3)CC2)c(O)c1Cl` (stereo not given) returned an Inhibition of 98%.
Under `Fc1ccc(C=NNc2nc3ccccc3[nH]2)cc1` stands 98%; under `Cc1cnc(NCC2CCCCC2)nc1N[C@@H](CO)C(=O)Nc1ccccc1.O=C(O)C(F)(F)F`, 83%; under `CCSc1nnc(C2CCCN(CC(=O)Nc3cc(C(F)(F)F)ccc3Cl)C2)n1CC` (stereo not given), 99%.
Take `COc1ccc(-n2ccnc2SCC(=O)Nc2cc(C)ccc2C)c(OC)c1`: the Inhibition is recorded as 94%.
Under `CN=C(NC)c1cccc(NC(=O)C=Cc2ccc(C=CC(=O)Nc3cccc(C(=NC)NC)c3)cc2)c1.Cl` stands 98%; under `Cl.N#Cc1ccc2c(c1)CN(CCC1CCC(NC(=O)c3cc4cc(OC(F)(F)F)ccc4[nH]3)CC1)CC2` (stereo not given), 100%; under `Cl.c1ccc(COc2ccc(Nc3ncnc4cnc(-c5ccc(CN6CCCCC6)o5)cc34)cc2)cc1`, 90%.
Under `CCOC(=O)c1nc(-c2cccnc2)[nH]c1NC(=S)NCc1ccccc1` stands 100%; under `COc1ccc(CN(C)CCCc2ccc(NC(=O)c3cccc4c(=O)c5cccc(F)c5[nH]c34)cc2)cc1OC`, 100%; under `CS(=O)(=O)N(c1cccc(F)c1)c1cc(C(=O)N[C@@H](Cc2ccccc2)[C@H](O)CNCc2cccc(C(F)(F)F)c2)cc(N2CCCC2=O)c1.O=CO`, 98%.
For the molecule `CC(C)C[C@@H](NC(=O)OC(C)(C)C)C(=O)Nc1ccc(Cc2ccc(NC(=O)[C@@H](CC(C)C)NC(=O)OC(C)(C)C)cc2)cc1`, the Inhibition stood at 96%.
In the case of `N#Cc1cccc(-c2cnc(N)c(-c3nc4cc(S(N)(=O)=O)ccc4[nH]3)c2)c1`, the Inhibition amounted to 100%.
`O=C(/C=C/c1ccc(Cl)c(Cl)c1)NCCCCCCN1CCN(C(=O)Nc2ccc(Cl)c(Cl)c2)CC1` came in with an Inhibition of 88%.
The value for `CCCc1ccc(C(=O)N2C(c3nccs3)C(C(N)=O)CC2(CC(C)C)C(=O)O)cc1` (stereo not given) was 94%.
The molecule `COC(=O)Nc1nc2cc3c(cc2s1)OCCO3` came in with an Inhibition of 99%.
In turn, `Cc1nc(N)nc(N)c1OCc1cccc2ccccc12.Cl` came in with an Inhibition of 96%.
Molecule `CCCNc1nc(Nc2ccccc2C)nc2ccccc12` gave an Inhibition of 95%.
As for `COc1cc2nc(N3CCC(CNC(=O)c4cc5ccccc5s4)CC3)nc(N)c2cc1OC`, the Inhibition turned out to be 100%.
In the case of `C=CCn1c(Sc2ccc(C#N)c([N+](=O)[O-])c2)nnc1-c1cccc(Cl)c1`, the Inhibition was found to be 97%.
Molecule `COc1ccc(OCC(=O)Nc2nc(-c3ccc(OC)cc3)c(C)s2)cc1` had an Inhibition of 100%.
Under `CC(=O)Nc1ccc(CCNC(C)Cc2ccc(C(=O)Nc3ccc(CC(C)NCCc4cccc(Cl)c4)cc3)cc2)cc1.Cl` (stereo not given) stands 100%; under `COc1cc2nc(Nc3ccc4c(cnn4Cc4ccccc4)c3)nc(Nc3ccc4c(cnn4Cc4ccccc4)c3)c2cc1OC`, 99%.
`CCC(C)NS(=O)(=O)c1ccc2nc(Nc3ccc(C)c(Cl)c3)n(C3CCCCC3)c2c1` (stereo not given) registered an Inhibition of 99%.
As to `CC1(C)NC(N)=NC(=N)N1OCOc1ccc(Cl)cc1.Cl`, the Inhibition was found to be 94%.
`CN(C)CCn1c(=N)n(CC(O)c2ccc(Cl)c(Cl)c2)c2ccccc21.Cl` (stereo not given) gave an Inhibition of 99%.
Under `COc1cccc(-n2ncc3c(N/N=C/c4ccc(CN(C)CCN(C)C)cc4)ncnc32)c1` stands 100%.
Turning to `CC[C@H](C)CNC(=O)c1ccnc(-c2ccc(CN3CCC(N4CCCC4)CC3)cc2)c1.O=C(O)C(F)(F)F`, the Inhibition came to 99%.
For the molecule `CC(C)(CNCc1cc(Cl)cc(Cl)c1)c1nc(-c2ccnc(N)n2)c(-c2ccc(Cl)c(O)c2)[nH]1.Cl`, the Inhibition is 92%.
Consider `O=C(/C=C/c1ccc(Cl)c(Cl)c1)N1CCC(CN2CCC(Cc3c[nH]c4ccccc34)CC2)CC1`, for which the Inhibition is listed as 98%.
As to `Cc1cccc2nc(-c3ccc(-c4cccc(NC(=O)C(C)CN(C)C)c4)cc3)[nH]c12` (stereo not given), the Inhibition is listed as 99%.
Under `COc1ccc2ncc(F)c([C@H](O)CN3CCC(NCc4ccc5c(c4)OCCO5)CC3)c2c1.Cl` stands 100%.
Under `COc1ccc(NC2=C(c3ccccc3)C(=O)c3ccccc32)cn1` stands 96%; under `Cc1cc(N[C@@H](CC(C)C)C(=O)NCc2cccs2)nc(NCCc2ccc(F)cc2)n1.O=C(O)C(F)(F)F`, 100%; under `Cc1cc(N[C@@H](Cc2ccccc2)C(=O)NC2CCCC2)nc(NCc2ccccc2C)n1.O=C(O)C(F)(F)F`, 91%.
